Out of some 310,000 compounds screened, about 14,000 (4.5%) showed an effect of 50% or more. Effects have a minus sign here. What follows is part of a selection rich in strong results, with near analogues and random picks from the rest.
What follows are compounds tested against human ether-à-go-go-related gene (hERG) potassium channel (human, UniProt Q12809) (assay: primary screen, population patch clamp on CHO cells stably expressing hERG; higher = less effect of the substance).
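Note: peak tail current of the secondary pulse compared with the same well before compound.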

human ether-à-go-go-related gene (hERG) potassium channel, sequence (Q12809 whole entry, looked up): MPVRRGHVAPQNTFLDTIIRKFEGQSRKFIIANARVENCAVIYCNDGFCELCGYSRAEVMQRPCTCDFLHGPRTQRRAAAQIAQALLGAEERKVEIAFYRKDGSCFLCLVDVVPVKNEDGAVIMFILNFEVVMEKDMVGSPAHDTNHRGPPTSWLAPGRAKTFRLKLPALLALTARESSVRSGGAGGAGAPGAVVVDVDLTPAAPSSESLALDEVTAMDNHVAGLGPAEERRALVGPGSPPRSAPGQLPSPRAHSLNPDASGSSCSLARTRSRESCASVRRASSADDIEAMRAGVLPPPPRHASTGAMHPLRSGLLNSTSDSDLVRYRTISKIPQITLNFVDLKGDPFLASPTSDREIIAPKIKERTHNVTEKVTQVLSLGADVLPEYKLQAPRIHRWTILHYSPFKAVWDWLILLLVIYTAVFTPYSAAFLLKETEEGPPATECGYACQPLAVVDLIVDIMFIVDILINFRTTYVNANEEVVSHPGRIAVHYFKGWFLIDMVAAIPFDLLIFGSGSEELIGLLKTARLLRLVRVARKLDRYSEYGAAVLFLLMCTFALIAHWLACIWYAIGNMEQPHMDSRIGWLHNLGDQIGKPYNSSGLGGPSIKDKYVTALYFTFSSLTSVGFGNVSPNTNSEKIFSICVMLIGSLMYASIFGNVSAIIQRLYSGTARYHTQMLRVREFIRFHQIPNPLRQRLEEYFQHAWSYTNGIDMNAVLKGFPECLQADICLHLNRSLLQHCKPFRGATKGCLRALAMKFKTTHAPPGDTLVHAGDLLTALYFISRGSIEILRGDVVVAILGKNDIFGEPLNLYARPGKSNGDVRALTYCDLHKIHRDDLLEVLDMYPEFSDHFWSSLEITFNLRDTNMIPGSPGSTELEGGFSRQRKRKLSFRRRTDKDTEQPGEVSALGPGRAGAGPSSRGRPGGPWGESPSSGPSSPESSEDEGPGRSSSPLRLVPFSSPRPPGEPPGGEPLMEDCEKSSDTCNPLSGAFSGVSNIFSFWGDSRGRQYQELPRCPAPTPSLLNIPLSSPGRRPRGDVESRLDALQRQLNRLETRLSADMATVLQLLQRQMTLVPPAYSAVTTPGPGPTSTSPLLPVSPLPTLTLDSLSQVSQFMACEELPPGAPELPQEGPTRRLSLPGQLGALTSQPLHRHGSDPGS

Structure (SMILES)	hERG current change (%, negative = inhibition) at 10uM [%]
Cc1ccc(NC(=O)CSc2nnc(C)n2-c2ccccc2)cc1	-3.7
O=c1cc(CCl)nc2sc3ccccc3n12	8.04
CCOC(=O)c1cnc(-c2ccccc2)nc1Oc1ccc(OC)cc1	14.2
COc1cccc(C(=O)Nc2ccc(NC(=O)Cc3ccccc3)cc2)c1	-24.1
Cc1ccc(-n2nc3c(=O)n(C(C)C(=O)NCc4ccco4)nc(C)c3c2C)cc1 (stereo not shown)	-41.3
C=CCn1c(SCC(=O)Nc2ccc3c(c2)OCCO3)nnc1-c1ccco1	-63.3
Cc1sc2nc3c4ccccc4c(NCc4ccco4)nn3c(=O)c2c1C	-56.6
CCCOc1ccc(CN(CCO)CCO)cc1C(=O)OC	6.82
CCOCCCn1c(SCC(=O)Nc2ccc(OC)cc2)nc2ccccc2c1=O	-11
CCOC(=O)c1ccccc1NC(=O)c1ccc(NS(C)(=O)=O)cc1	-54.7
O=C(Cn1c(=O)c2cccn2c2ccc(F)cc21)NCCCN1CCN(c2ccccc2F)CC1	-50.5
COc1ccccc1CNC(=O)CCS(=O)(=O)Cc1ccc(C)cc1	11.3
CC(=O)Nc1nc(C)c(Cc2ccccc2)c(=O)[nH]1	-1.04
CC(=O)Nc1ccc(C2CN(C)CC2C(=O)c2ccc(Cl)cc2)cc1 (stereo not shown)	-31.8
CC(C)[C@H](NC(=O)c1ccco1)C(=O)OCC(=O)NC12CC3CC(CC(C3)C1)C2	-18.7
O=C(C1=C[C@H](c2coc3ccccc3c2=O)C[C@H](OCCCCO)O1)N1CCN(Cc2ccc3c(c2)OCO3)CC1	-64.4
O=C(Nc1nc2ccc(Cl)cc2s1)c1ccc(Br)o1	4.25
NS(=O)(=O)c1ccc(CCNC(=O)Nc2ccc(Cl)c(Cl)c2)cc1	15.3
O=C(CSc1nnc(-c2ccncc2)o1)N1CCCC1	-19.1
CCC(C)NC(=O)CSC1=Nc2ccccc2C2=NC(CC(=O)NCc3ccccc3)C(=O)N12 (stereo not shown)	-0.668
CC1CC(C)CN(S(=O)(=O)c2ccc(NC(=O)C3CC(=O)N(Cc4ccccc4)C3)cc2)C1 (stereo not shown)	17.3
COCC1CCN(C(=O)c2cc(COc3ccccc3SC)on2)C1 (stereo not shown)	-33.9
NC(=O)CSC1=Nc2ccccc2C2=NC(CCC(=O)NCc3ccc(F)cc3)C(=O)N12 (stereo not shown)	15.1
CCn1c(SCC(=O)Nc2nncs2)nnc1-c1ccco1	17.2
CCc1ccc2[nH]c(=O)c(CN(CC3CCCO3)C(=S)NCc3ccco3)cc2c1 (stereo not shown)	-21.6
CCC(=O)Nc1ccc2c(c1)nc(CN1CCCCC1)n2C	15
Cn1cc([C@@H]2C[C@H]3CN(C4CCCC4)C(=O)[C@]34CCCN24)c(-c2ccccc2)n1	-18.5
COc1ccccc1N1CCN(C(=O)c2ccc(-c3ccc(Cl)cc3)o2)CC1	-7.22

Structure (SMILES)	hERG current change (%, negative = inhibition) at 10uM [%]
COc1ccc(CCNC(=S)N(C)C)cc1OC	32.8
Cc1ccc2[nH]c3c(=O)n(CC(=O)NCc4ccco4)ncc3c2c1	21.9
Cc1n[nH]c(=S)n1/N=C/c1ccc(Br)o1	12.5
CCCCN(c1ccccc1)S(=O)(=O)c1cccc(C(=O)O)c1	5.27
CCOc1ccc(N2C(=O)CC(N3CCN(c4ccccc4F)CC3)C2=O)cc1 (stereo not shown)	6.59
O=S(=O)(c1ccccc1)N1CCN(CCc2ccccc2)CC1	14.2
O=C(COc1ccc(Cl)cc1Cl)Nc1ccc(CN2CCCCC2)cc1	-67.9
CCOCC(=O)Nc1ccccc1C(=O)N1CCOCC1	-0.166
CCOC(=O)c1c(C)sc(Sc2ccc(Cl)cc2[N+](=O)[O-])c1OC	11.3
CCC1CCCCN1Cc1ccc(CNC(=O)CCc2nnc3ccc(N4CCCCC4)nn23)o1 (stereo not shown)	18.2
Cc1ccc(N2CC(NC(=O)C(=O)c3c(C)[nH]c4ccccc34)CC2=O)cc1C (stereo not shown)	-10.1
CCOC(=O)C1(Cc2cccc(OC)c2)CCN(C/C=C/c2ccc(OC)cc2)CC1	-72.3
O=C(C1CCCC1)N1CCCC(Nc2ccc(F)cc2)C1 (stereo not shown)	-37.2
CCCn1c2ccccc2c2cnn(CC(=O)OC)c(=O)c21	-0.361
Cl.O=C(CN1CCN(C2CCCCC2)CC1)Nc1ccc(Br)cc1	-70
CCOc1ccc(N(C(=O)CNC(=O)c2ccco2)C(C(=O)NC2CCCC2)c2ccncc2)cc1 (stereo not shown)	-10.7
CCCCOC(=O)c1sc2nc(N3CCOCC3)c3c(c2c1N)CC(C)(C)OC3	9.29
Cc1nnc(NC(=O)c2ccc(S(=O)(=O)N3CCc4ccccc4C3)cc2)o1	8.81
Cc1ccc(C)c(NC(=O)COC(=O)Cn2c(C)csc2=O)c1	6.84
O=C(c1ccco1)N1CCN(Cc2ccc(Cl)cc2)CC1	-14
O=C(NCc1ccco1)/C(=C/c1cccc([N+](=O)[O-])c1)NC(=O)c1ccco1	-56.8
COc1ccc(C(=O)Nc2ccnn2C2CCN(C(C)CSC)CC2)cc1 (stereo not shown)	1.28
O=c1n(Cc2ccccc2F)c2ccccc2n1Cc1ccccc1F	19.4
C/C=C(\C)CN1CCC(n2nccc2NC(=O)CCc2ccccc2)CC1	-28.9
CCOc1ccc(C(=O)NCc2cccnc2)cc1[N+](=O)[O-]	-76
CCOc1ccc(C(=O)NCC(=O)N2CCN(C/C=C/c3ccccc3)CC2)cc1OCC	-41.7
NCC(c1ccccc1Cl)c1c[nH]c2ccccc12 (stereo not shown)	12.8
